The first assay relates to RARb homodimer (NR concentration 270 nM). The assay is described as follows: PBM binding z-score (relative to random genomic background probes); higher = stronger binding; sequences stand for … in GC…GCGATTGACAGCGTAGAATGAAGG
The method, boiled down: (§1)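 For binding z-scores, the reference was random background probes on custom Agilent 4×180K protein-binding microarrays. These arrays were incubated 1 h with ligand-free nuclear receptor dimers in PBS pH 7.4, 2% milk, 0.02% Triton X-100, 1 mM DTT, 0.2 mg/mL BSA and 0.4 mg/ml salmon testes DNA. Fluorescence was scanned after antibody detection of each partner (one per run) and regression-normalized.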
In the case of CCTTACGGGTCAAGGTTTTAGCACGGGTGGTACG, the PBM binding z-score is 3.11.

ATCGAAAGGTCGTGAGGTGAGTGTACAGAAAGGC yielded a PBM binding z-score of 3.06.

With TCTTGTAGATCGGCAGGTTAAGAAAGCTGGCCAA, the PBM binding z-score worked out at 0.124.

In the case of ATCTCTAGGTAACAAGTTCAGTGTAAGAGAGGAC, the PBM binding z-score worked out at 1.94.

Regarding ATATGTAGGTTACATCCCGGTCATTCAGGCTATG, the PBM binding z-score was found to be 2.44.

For the sequence GCAGACAGGTGAGACGCAGGTAACTCAGGGTGGC, the PBM binding z-score was -0.0826.

TAGCCTAGGTCAGGTCGGGCCAGTATACGCTATA came in with a PBM binding z-score of 2.67.

The sequence GGAACGAGGGCAAAGTTGATCGCATCTGTCGACG gave a PBM binding z-score of 1.19.

Regarding TGAATGAGGTTATAAGATCAGCGAACGTTGCAAA, the PBM binding z-score turned out to be 0.0466.

CGAAGGAGGGCATGAGTTGATAGCAAATGCCGAT registered a PBM binding z-score of 0.409.

In turn, CAAACTAGGTCACGAAAGGTCAATGTCGAATGAC gave a PBM binding z-score of 5.73.

In turn, GTACCACGGTGAATAGGTCGTTGATGAGTAGGCG gave a PBM binding z-score of 0.859.

For the sequence CCTTACGTGTCACTCCAGGTTATAGCATCGGAGT, the PBM binding z-score stood at 1.36.

Sequence TGACCAAGGTGAGCTGAGGTCGTTGATCCAACTC had a PBM binding z-score of 1.63.

In turn, TTACCAAGGCGAGCTGAGGTCGTTGATCCAACTC returned a PBM binding z-score of 0.643.

ATACCAAGGTGGTCGTGAGGTCGTTGATACTAAC yielded a PBM binding z-score of 1.63.

As to AGAATGAGGTTATACGTAGATCAGGGGAGAAAGT, the PBM binding z-score turned out to be 0.956.

The sequence GCTAGTTGATCAGTAAAAGGTCACACACCGGTCG gave a PBM binding z-score of 4.9.

On to CAAACTAGGTCACCGGAAGTTCAAAGTCCGCATG, for which the PBM binding z-score is 4.69.

Sequence GGAACGAGGGCAAAGATGATAGCATCTGTCGACG came in with a PBM binding z-score of 0.55.

On to TAGTCTAGGTCATGGGCCAGTATACCACGCGAAC, for which the PBM binding z-score was 3.09.

Sequence CGTCCAACGTCAGAGAGGTCAGTGAATGCCGAGT returned a PBM binding z-score of 3.88.

For the sequence TCGCGTAGGTTAGGGGCATTCAGAATGGCGTCGA, the PBM binding z-score was 0.811.

CCGACTGGGGCAGAAAGGATACCATACCATCCGG showed a PBM binding z-score of 0.0502.

In the case of ATCTCTAGGTAAAGATAGTTCAGGGAATGCAAAT, the PBM binding z-score came out at 0.997.

Regarding TAGCCTAGGTCGTGCGGGCCAGTATAGTGTCGGC, the PBM binding z-score is 0.429.

As to GCGACTGGGGCAACAGCAGGTTACCATAACTTAA, the PBM binding z-score worked out at 0.882.

ACTAGCAGGCCAGGTTTGGGTCACTCAAACAAAG: the PBM binding z-score was 1.92.

TCTCGGAGGACAGGAAAGGTCAGAGCTCGACATC registered a PBM binding z-score of 4.65.

As to CTCGAAAGGTCGTGCTCACGTGAGTATACCAAAC, the PBM binding z-score is 2.82.

In turn, TGAATGAGGTTATAAGATAAGGGAACGTTGCAAA showed a PBM binding z-score of 0.00548.

TCTCGGAGGACACGAATGTCAGAGCTTTCCAGAG came in with a PBM binding z-score of 0.771.

Consider TCGAGTAGGCTAGGGGCATTCAGAATGGCGTCGA, for which the PBM binding z-score was -0.0899.

CGAACGAGGGCATGAGCTGATAGCAAATGCCGAT yielded a PBM binding z-score of 0.6.

For the sequence TCTAGTTGGTCAAAAGTCACACACTCGAAATGCG, the PBM binding z-score is 1.01.

CGTCTAAGGTCAGAGAGGTCAGTGAATGCCGAGT displayed a PBM binding z-score of 5.36.

Take CATCGGAGGACAGAAGGTCAGAGCTGTCCGCTTT: the PBM binding z-score is 3.44.

As to ACAGACAGGTTAGTGAAGGTAACTCAGCTGGACG, the PBM binding z-score was 0.435.

On to TCAGACAGGTGAAGGTAACGCAGGTACGCAGTCG, for which the PBM binding z-score came out at 0.708.

In turn, CGAACTAGGTCAAGGTCAGTGAATCTCCGCACGC yielded a PBM binding z-score of 4.79.

The test system of the next assay is RARg:RXRa (NR concentration 270 nM, RXRa partner concentration 90 nM). The description is as above. The method, boiled down: as §1
CCTTACGGGTCAAGGTTTTAGCACGGGTGGTACG: the PBM binding z-score stood at 4.62.

In turn, ATCGAAAGGTCGTGAGGTGAGTGTACAGAAAGGC showed a PBM binding z-score of 4.52.

In turn, TCTTGTAGATCGGCAGGTTAAGAAAGCTGGCCAA yielded a PBM binding z-score of -0.0429.

Take ATCTCTAGGTAACAAGTTCAGTGTAAGAGAGGAC: the PBM binding z-score amounted to 1.5.

As to ATATGTAGGTTACATCCCGGTCATTCAGGCTATG, the PBM binding z-score was found to be 2.92.

For GCAGACAGGTGAGACGCAGGTAACTCAGGGTGGC, the PBM binding z-score is 0.237.

Sequence TAGCCTAGGTCAGGTCGGGCCAGTATACGCTATA registered a PBM binding z-score of 2.95.

For the sequence GGAACGAGGGCAAAGTTGATCGCATCTGTCGACG, the PBM binding z-score stood at 1.83.

TGAATGAGGTTATAAGATCAGCGAACGTTGCAAA yielded a PBM binding z-score of 1.48.

Turning to CGAAGGAGGGCATGAGTTGATAGCAAATGCCGAT, the PBM binding z-score worked out at 0.997.

In turn, CAAACTAGGTCACGAAAGGTCAATGTCGAATGAC came in with a PBM binding z-score of 7.46.

In turn, GTACCACGGTGAATAGGTCGTTGATGAGTAGGCG registered a PBM binding z-score of 0.755.

Regarding CCTTACGTGTCACTCCAGGTTATAGCATCGGAGT, the PBM binding z-score turned out to be 0.925.

The sequence TGACCAAGGTGAGCTGAGGTCGTTGATCCAACTC had a PBM binding z-score of 1.46.

In the case of TTACCAAGGCGAGCTGAGGTCGTTGATCCAACTC, the PBM binding z-score was 0.197.

The sequence ATACCAAGGTGGTCGTGAGGTCGTTGATACTAAC showed a PBM binding z-score of 1.25.

For AGAATGAGGTTATACGTAGATCAGGGGAGAAAGT, the PBM binding z-score is 1.78.

GCTAGTTGATCAGTAAAAGGTCACACACCGGTCG had a PBM binding z-score of 5.1.

Regarding CAAACTAGGTCACCGGAAGTTCAAAGTCCGCATG, the PBM binding z-score came to 7.

On to GGAACGAGGGCAAAGATGATAGCATCTGTCGACG, for which the PBM binding z-score turned out to be 1.1.

With TAGTCTAGGTCATGGGCCAGTATACCACGCGAAC, the PBM binding z-score worked out at 4.03.

The sequence CGTCCAACGTCAGAGAGGTCAGTGAATGCCGAGT came in with a PBM binding z-score of 2.75.

TCGCGTAGGTTAGGGGCATTCAGAATGGCGTCGA: the PBM binding z-score was found to be 0.412.

The sequence CCGACTGGGGCAGAAAGGATACCATACCATCCGG had a PBM binding z-score of -0.104.

As to ATCTCTAGGTAAAGATAGTTCAGGGAATGCAAAT, the PBM binding z-score worked out at 0.771.

As to TAGCCTAGGTCGTGCGGGCCAGTATAGTGTCGGC, the PBM binding z-score came out at 0.705.

In turn, GCGACTGGGGCAACAGCAGGTTACCATAACTTAA registered a PBM binding z-score of 0.815.

Take ACTAGCAGGCCAGGTTTGGGTCACTCAAACAAAG: the PBM binding z-score was 1.47.

On to TCTCGGAGGACAGGAAAGGTCAGAGCTCGACATC, for which the PBM binding z-score came to 4.1.

CTCGAAAGGTCGTGCTCACGTGAGTATACCAAAC displayed a PBM binding z-score of 4.15.

TGAATGAGGTTATAAGATAAGGGAACGTTGCAAA returned a PBM binding z-score of 1.36.

In the case of TCTCGGAGGACACGAATGTCAGAGCTTTCCAGAG, the PBM binding z-score is 0.642.

The sequence TCGAGTAGGCTAGGGGCATTCAGAATGGCGTCGA displayed a PBM binding z-score of -0.329.

For the sequence CGAACGAGGGCATGAGCTGATAGCAAATGCCGAT, the PBM binding z-score came to 1.19.

As to TCTAGTTGGTCAAAAGTCACACACTCGAAATGCG, the PBM binding z-score turned out to be 1.34.

CGTCTAAGGTCAGAGAGGTCAGTGAATGCCGAGT: the PBM binding z-score is 6.8.

Consider CATCGGAGGACAGAAGGTCAGAGCTGTCCGCTTT, for which the PBM binding z-score turned out to be 3.28.

On to ACAGACAGGTTAGTGAAGGTAACTCAGCTGGACG, for which the PBM binding z-score worked out at 0.363.

TCAGACAGGTGAAGGTAACGCAGGTACGCAGTCG had a PBM binding z-score of 0.407.

Regarding CGAACTAGGTCAAGGTCAGTGAATCTCCGCACGC, the PBM binding z-score was 5.23.

Values taken from the supplement of paper PMC6555819.
